Data on 7 molecules can be found in PubChem BioAssay (Tox21).

The target in experiment [1] is Nuclear receptor subfamily 1 group I member 3 (Homo sapiens) (UniProt Q14994). Nature of the experiment: qHTS assay to identify small molecule antagonists of the constitutive androstane receptor (CAR) signaling pathway (AID 1224838). Note: nearly all actives have a fitted effect of over 40% in size. The procedure, abridged:
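Compounds were titrated across 15 concentrations onto HepG2 cells double-stably expressing hCAR and a CYP2B6-2.2kb reporter, together with 50 nM CITCO (final). After 24 h at 37 C, luciferase activity was measured by luminescence.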
For orientation: In qHTS, concentration-response curves come from the screen itself.

Experiment [2] shares this target. The experiment can be described thus: qHTS assay to identify small molecule agonists of the constitutive androstane receptor (CAR) signaling pathway (AID 1224839).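 Note: HepG2 cells stably carrying human CAR and a CYP2B6 luciferase reporter; nearly all actives have a fitted effect of over 15% in size.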 A digest of the protocol: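 Stable hCAR/CYP2B6-2.2kb HepG2 line in DMEM with 10% FBS; compounds (15 concentrations) and 0.75 uM PK11195 final, 24 h at 37 C/5% CO2, then ONE-Glo luminescence after 30 min.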

Experiment [3] in a line: qHTS assay to identify small molecule antagonists of the estrogen related receptor signaling pathway with the pleiotropic PPARgamma coactivator (PGC) from Tox21 10K library - cell viability counter screen (AID 1224840; active = well fitted cell-killing curve with a large enough effect in the repeat runs, not every such curve was filed as active; note: nearly all actives have a fitted effect of over 40% in size; note: potency is the fitted concentration of half-maximal effect). The procedure, abridged: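 Step one, plate 2,000 PGC/ERR cells per well; step two, incubate 6 h at 37 C/5% CO2; step three, pin-transfer compounds; step four, incubate 17.5 h; step five, add CellTiter-Fluor and read fluorescence after 30 min.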

Experiment [4] has as its target Thyrotropin receptor (Homo sapiens) (UniProt P16473). Nature of the experiment: qHTS assay to identify small molecule agonists of the thyroid stimulating hormone receptor (TSHR) signaling pathway (AID 1224843; calls by dose curve; note: nearly all actives have a fitted effect of over 45% in size). The procedure, abridged: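 Steps: seed 800 TSHR-HEK293 cells per well; add test compound and hold 30 min at ambient temperature; dispense cAMP-d2 then anti-cAMP cryptate; incubate 1 h at ambient; measure fluorescence intensity.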

The nature of experiment [5]: qHTS assay to identify small molecule agonists of the hypoxia (HIF-1) signaling pathway - cell viability counter screen (AID 1224844; calls by dose curve; note: nearly all actives have a fitted effect of over 50% in size). The procedure, abridged:
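Tox21 10K compounds were added to HRE-bla ME-180 cells (0.5% dialyzed FBS) and incubated 17 hrs at 37C; ATP-based CellTiter-Glo luminescence then reported cell viability in the same wells.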

A short description of experiment [6]: qHTS assay to identify small molecule agonists of H2AX (AID 1224845; active = well fitted activation curve with a large enough effect in the signal ratio in the repeat runs, not every such curve was filed as active; the % refers to the signal ratio; note: potency is the fitted concentration of half-maximal effect). A digest of the protocol: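 Wild-type CHO-K1 cells, plated overnight, exposed 3hr at 37C to 15 concentrations (0.76% DMSO final). Lysed, then HTRF anti-pH2AX (S139) cryptate and anti-H2AX-d2 antibodies, 24 hr room temperature; 665/620 nm emission read.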
Experiment [7] is described as follows: qHTS assay to identify small molecule agonists of the hypoxia (HIF-1) signaling pathway (AID 1224846; active = well fitted activation curve with a large enough effect in the signal ratio in the repeat runs, not every such curve was filed as active; the % refers to the signal ratio). A digest of the protocol: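 Steps: seed ME-180 HRE-bla cells (2,000/well, 0.5% dialyzed FBS); incubate 5 hrs at 37C; pin-transfer compounds or DMSO; incubate 17 hrs; add LiveBLAzer B/G substrate CCF4-AM; measure reporter activation by FRET.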
Experiment [8] is described as follows: qHTS RealTime-Glo MT Cell Viability Assay in HepG2 cells - 24 hour (AID 1224867). Note: nearly all actives have a fitted effect of over 50% in size. A digest of the protocol:
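Real-time, nonlytic viability: 600 HepG2 cells/well mixed with NanoLuc enzyme plus prosubstrate; 5 h settle, compound (DMSO) added by pintool; luminescence monitored over 40 h at 37 C.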

Experiment [9] can be described thus: qHTS RealTime-Glo MT Cell Viability Assay in HEK293 cells - 32 hour (AID 1224868). Note: nearly all actives have a fitted effect of over 50% in size. Note: potency is the fitted concentration of half-maximal effect. A digest of the protocol:
(§1)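 Cells + reagent dispensed (600 cells/well, HEK293) → 5 h at 37 C/5% CO2 → 23 nL compound in DMSO pinned → 40 h at 37 C → luminescence read at 0, 8, 16, 24, 32, 40 h.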

A short description of experiment [10]: A CellTox Green Cytotoxicity Assay to monitor cytotoxicity in HEK293 cells - 0 hour (AID 1224869). Note: nearly all actives have a fitted effect of over 50% in size. Note: potency is the fitted concentration of half-maximal effect. The procedure, abridged: (§2)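 Cytotoxicity was tracked continuously in HEK293 cells by a DNA-binding dye excluded from viable cells. Compounds were transferred in DMSO 5 h after seeding; fluorescence was recorded at intervals up to 40 h.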
The nature of experiment [11]: A CellTox Green Cytotoxicity Assay to monitor cytotoxicity in HEK293 cells - 40 hour (AID 1224871). Note: nearly all actives have a fitted effect of over 45% in size. Note: potency is the fitted concentration of half-maximal effect. A digest of the protocol:
as §2

A short description of experiment [12]: qHTS RealTime-Glo MT Cell Viability Assay in HEK293 cells - 16 hour (AID 1224872). The procedure, abridged:
as §1

The nature of experiment [13]: qHTS RealTime-Glo MT Cell Viability Assay in HepG2 cells - 8 hour (AID 1224873). Note: nearly all actives have a fitted effect of over 55% in size. The procedure, abridged: (§3)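 HepG2 cells (600/well) mixed with RealTime-Glo MT reagent, settled 5 h at 37 C/5% CO2 before compound addition. Nonlytic NanoLuc luminescence from viable-cell prosubstrate reduction read repeatedly during 40 h treatment at 37 C.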
The nature of experiment [14]: qHTS assay to identify small molecule agonists of H2AX - cell viability counter screen (AID 1224847; calls by dose curve; note: top concentration of the series differs between compounds; nearly all actives have a fitted effect of over 30% in size). A digest of the protocol:
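Viability of CHO-K1 (wild type) cells after 3 hr compound exposure was measured by CellTiter-Glo luminescence.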

Experiment [15] in a line: qHTS RealTime-Glo MT Cell Viability Assay in HepG2 cells - 40 hour (AID 1224870). Note: nearly all actives have a fitted effect of over 50% in size. A digest of the protocol: as §3
Experiment [16] in a line: qHTS assay to identify small molecule antagonists of the estrogen related receptor signaling pathway with the pleiotropic PPARgamma coactivator (PGC) from Tox21 10K library (AID 1224841; call rule not given here; note: potency is the fitted concentration of half-maximal effect). The procedure, abridged:
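Antagonism in this quantitative HTS is taken from loss of luciferase signal in PGC/ERR cells. Cells (2,000/well) are treated with compounds in DMSO after a 6 h settling period and read by One-Glo luminescence after 18 h.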

The nature of experiment [17]: qHTS assay to identify small molecule agonists of the estrogen related receptor signaling pathway with the pleiotropic PPARgamma coactivator (PGC) from Tox21 10K library (AID 1224842). Note: nearly all actives have a fitted effect of over 15% in size. The procedure, abridged:
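PGC/ERR reporter cell line, 2,000 cells per well, incubated 6 h at 37 C before 23 nL compound in DMSO was added. After 18 h at 37 C, One-Glo luminescence read following 30 min at room temperature.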

A short description of experiment [18]: qHTS assay to identify small molecule antagonists of the estrogen related receptor (ERR) signaling pathway from Tox21 library (AID 1224848). Note: nearly all actives have a fitted effect of over 50% in size. Note: potency is the fitted concentration of half-maximal effect. A digest of the protocol:
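Luminescent reporter read-out (ONE-Glo) from NTP's ERR cell line after 18 h treatment at 37 C with DMSO-dissolved Tox21 compounds; cells pre-plated 6 h beforehand at 2,000 per well.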

A short description of experiment [19]: qHTS assay to identify small molecule agonists of the estrogen related receptor (ERR) signaling pathway from Tox21 library (AID 1224849; calls by dose curve; note: nearly all actives have a fitted effect of over 15% in size). To be noted: ERR reporter cell line, ONE-Glo luciferase, 18 h; at 92.4 µM (top of the series). The procedure, abridged: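 Agonist signal is luciferase luminescence from an ERR reporter cell line treated 18 h at 37 C with DMSO-dissolved compounds, read 30 min after ONE-Glo addition at room temperature.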

Values joined by “and” are separate entries in the source; they are usually repeats but may differ in a detail not shown here. Identical values can stand only once. Records with an inconclusive call do not appear. More than one record can exist for a structure, and the calls need not agree. Active and inactive are the calls of the source. Unless noted, calls come from the whole dose curve; as a rule, active = well fitted curve in the direction sought with a large enough effect in the repeat runs; inconclusive = weak or mixed curves; inactive = no such curve, though single readings can be large; an effect the other way counts as inactive or inconclusive.
% is set by controls: 0 for no effect and ±100 for the full control effect.

Chain of Nuclear receptor subfamily 1 group I member 3 (Homo sapiens) (Q14994 whole entry, looked up): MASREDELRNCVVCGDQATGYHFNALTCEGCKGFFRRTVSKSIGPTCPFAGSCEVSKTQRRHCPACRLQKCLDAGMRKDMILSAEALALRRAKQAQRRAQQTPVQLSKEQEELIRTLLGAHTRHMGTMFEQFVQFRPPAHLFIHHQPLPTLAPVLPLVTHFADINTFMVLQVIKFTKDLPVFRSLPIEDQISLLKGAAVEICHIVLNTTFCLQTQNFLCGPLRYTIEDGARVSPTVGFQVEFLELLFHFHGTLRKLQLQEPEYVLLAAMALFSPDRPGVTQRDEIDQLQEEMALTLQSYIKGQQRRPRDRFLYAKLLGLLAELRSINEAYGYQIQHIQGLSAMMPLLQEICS
Chain of Thyrotropin receptor (Homo sapiens) (P16473 whole entry, looked up): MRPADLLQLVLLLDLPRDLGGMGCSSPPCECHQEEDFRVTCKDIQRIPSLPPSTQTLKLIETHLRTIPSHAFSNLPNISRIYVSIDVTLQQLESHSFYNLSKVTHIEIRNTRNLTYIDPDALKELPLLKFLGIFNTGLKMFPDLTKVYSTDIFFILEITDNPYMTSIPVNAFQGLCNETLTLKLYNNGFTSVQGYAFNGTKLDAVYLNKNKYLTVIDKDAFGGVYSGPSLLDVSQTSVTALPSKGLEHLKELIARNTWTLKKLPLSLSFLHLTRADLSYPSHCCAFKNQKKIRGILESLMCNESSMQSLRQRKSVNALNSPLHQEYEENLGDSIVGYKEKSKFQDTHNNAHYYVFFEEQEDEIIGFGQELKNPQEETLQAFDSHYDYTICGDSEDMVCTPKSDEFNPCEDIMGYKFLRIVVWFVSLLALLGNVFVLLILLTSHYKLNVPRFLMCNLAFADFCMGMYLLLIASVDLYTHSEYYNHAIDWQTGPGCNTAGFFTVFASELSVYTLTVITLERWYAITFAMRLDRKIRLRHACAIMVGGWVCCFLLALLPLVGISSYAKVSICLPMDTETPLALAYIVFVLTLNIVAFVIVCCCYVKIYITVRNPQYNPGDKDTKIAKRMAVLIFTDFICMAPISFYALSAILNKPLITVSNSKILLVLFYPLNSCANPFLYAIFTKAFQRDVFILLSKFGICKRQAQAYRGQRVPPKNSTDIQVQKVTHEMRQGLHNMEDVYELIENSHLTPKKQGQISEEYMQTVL

For the molecule `CCCCCCCCCCCC#N`, the Potency entry in experiment [1], in experiment [2], in [3], in experiment [4], in [5] and in experiment [6] was “inactive” throughout. In experiment [9], the Potency entry was “inactive”. Besides, the outcome in [7], in experiment [8], in experiment [12] and in experiment [13] was inactive. Also, the Potency entry is “inactive and 45.2 µM (active)” in experiment [10]; “inactive and 40.3 µM (active)” in experiment [11].

Consider `Clc1ccccc1Cl`, for which the Potency entry in experiment [1], in [2], in experiment [4], in experiment [5], in experiment [6] and in [14] was “inactive” in each case. In addition, the Potency result in experiment [9], in experiment [10] and in experiment [11] was “inactive” throughout. The result in experiment [7], in [8], in [12] and in experiment [13] was inactive.

For the molecule `c1ccc2c(c1)oc1ccccc12`, the Potency entry in experiment [1], in experiment [2], in experiment [4], in experiment [5], in [6] and in experiment [14] was “inactive” each time. The Potency entry in experiment [9] and in [10] was “inactive” throughout. Further, the result in experiment [7], in experiment [8], in [15], in experiment [12] and in experiment [13] was inactive.

For `COc1ccc2c3c1O[C@H]1[C@@H](O)C=C[C@H]4[C@@H](C2)N(C)CC[C@@]341`, the Potency in [3] is 42.6 µM (active) and inactive; in experiment [16], 23.9 µM (active) and inactive; in experiment [6], 99.2 µM (active) and inactive; in experiment [18], 26.9 µM (active) and inactive; in [9] it was 43 µM (active) and inactive. The result in [17], in experiment [7], in [8], in experiment [12] and in experiment [13] was inactive. In addition, the Potency entry in [4], in [5], in experiment [14], in experiment [10] and in experiment [11] was “inactive” each time. Also, the activity change, positive = activation in [19] is -50.6% (inactive) and -3.7% (inactive).

As for `Cc1ccc(N)cc1Cl`, the Potency entry in [1], in [2], in experiment [3], in [4], in [5] and in experiment [6] was “inactive” each time. Besides, the Potency entry in experiment [9], in [10] and in experiment [11] was “inactive” each time. In addition, the result in [7], in experiment [8], in experiment [15], in [12] and in [13] was inactive.

`c1ccc(-c2ccccc2)cc1`: the Potency entry in [4], in experiment [5], in experiment [6], in experiment [14], in experiment [9] and in experiment [10] was “inactive” throughout. In addition, in experiment [11], the Potency result was “inactive”. In addition, the outcome in experiment [7], in [8], in experiment [15], in [12] and in experiment [13] was inactive.

Consider `CCOP(=S)(OCC)SCCSCC`, for which the Potency entry in experiment [1], in experiment [2], in experiment [5], in experiment [6], in experiment [14] and in experiment [9] was “inactive” in each case. Moreover, the Potency entry in [10] and in experiment [11] was “inactive” in each case. Further, the result in experiment [7], in experiment [8], in experiment [15], in experiment [12] and in experiment [13] was inactive.
